# Reference: PubChem BioAssay (Tox21)
# Where “and” joins values, the source holds several entries; their conditions need not be identical. Equal values may be shown once. Results filed as inconclusive are left out. A call without a number means that no potency is given here. A structure can be active in one record and inactive in another. Calls of active or inactive are those of the source. Unless noted, calls come from the whole dose curve; as a rule, active = well fitted curve in the direction sought with a large enough effect in the repeat runs; inconclusive = weak or mixed curves; inactive = no such curve, though single readings can be large; an effect the other way counts as inactive or inconclusive.
# What was measured:
# [1] = qHTS assay for small molecules that induce genotoxicity in human embryonic kidney cells expressing luciferase-tagged ATAD5 (AID 651632); note: nearly all actives have a fitted effect of over 15% in size
# Outline: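 Reporter cells (HEK293T) express luciferase-tagged ATAD5, a protein that accumulates after DNA damage. Treat 16 hr at 37C/5% CO2, add Amplite, wait 30 min at RT, and read luminescence.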
# [2] = qHTS assay for small molecule agonists of the p53 signaling pathway - cell viability (AID 651633; calls by dose curve;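 note: p53RE-bla HCT reporter cells with a stable beta-lactamase p53 reporter; series mostly up to about 83 µM; nearly all actives have a fitted effect of over 30% in size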)
# Outline: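 Viability counter-read: CellTiter-Glo luminescence (30 min, room temperature) in the same p53RE-bla plates. These plates had been exposed to compounds for 16 h at 37 C.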
# [3] = qHTS assay for small molecule disruptors of the mitochondrial membrane potential - cell viability (AID 720634; calls by dose curve; note: nearly all actives have a fitted effect of over 20% in size; note: potency is the fitted concentration of half-maximal effect)
# Outline: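 Measuring cytotoxicity alongside mitochondrial potential, the screen quantified ATP by luminescence in HepG2 cells after 1 hr compound incubation and a 30 min room-temperature CellTiter-Glo step.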
# [4] = qHTS assay for small molecule disruptors of the mitochondrial membrane potential (AID 720635); note: potency is the fitted concentration of half-maximal effect
# Outline: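 Mitochondrial membrane potential tracked with Mito-MPS dye, red aggregates (ex 540/em 590 nm) against green monomers (ex 490/em 535 nm). Compound treatment 1 hr at 37C, dye 30 min in HepG2.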
# [5] = qHTS assay to test for compound auto fluorescence at 590 nm (red) in HepG2 cells (AID 720674)
# Outline: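 1 hr compound incubation on HepG2 cells, 37 C, 5% CO2; plate read ex 540 nm / em 590 nm; intensities reported as Rose Bengal sodium equivalents.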
# [6] = qHTS assay to test for compound auto fluorescence at 535 nm (green) in HepG2 cells (AID 720675)
# [7] = qHTS assay to test for compound auto fluorescence at 460 nm (blue) in HEK293 cells (AID 720678)
# Outline: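 HEK293, 2,000 cells/well, 10% dialyzed FBS; attach 4-5 hr 37C; pin compound or DMSO; o/n 37C/5% CO2; fluorescence 405/460 nm; triamterene-equivalent units.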
# [8] = qHTS assay to test for compound auto fluorescence at 535 nm (green) in HEK293 cells (AID 720680)
# [9] = qHTS assay to test for compound auto fluorescence at 460 nm (blue) in HEK293 cell free culture (AID 720681)
# Outline: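 Blue fluorescence (Ex 405/Em 460 nm, triamterene-equivalent) was read immediately after pin transfer of compound or DMSO into medium (DMEM, 10% FBS) without cells.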
# [10] = qHTS assay to test for compound auto fluorescence at 590 nm (red) in HEK293 cell free culture (AID 720683)
# Outline: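 Red-channel autofluorescence of compounds in culture medium (DMEM, 10% FBS), no cells, measured at 540/590 nm. Rose Bengal sodium is the reference fluorophore for equivalence.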
# [11] = qHTS assay to test for compound auto fluorescence at 590 nm (red) in HepG2 cell free culture (AID 720684)
# Outline: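 Steps: dispense MEM/10% FBS medium, no cells; pin compound or DMSO vehicle; read red channel, Ex/Em 540/590 nm. Output given as Rose Bengal sodium equivalents.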
# [12] = qHTS assay to test for compound auto fluorescence at 460 nm (blue) in HepG2 cell free culture (AID 720685)
# Outline: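 Compound (23 nL) or DMSO pinned into cell-free MEM with 10% FBS; blue fluorescence read at 405/460 nm excitation/emission, expressed as auto-fluorescence equivalency to triamterene.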
# [13] = qHTS assay to test for compound auto fluorescence at 535 nm (green) in HepG2 cell free culture (AID 720686)
# [14] = qHTS assay to test for compound auto fluorescence at 460 nm (blue) in HepG2 cells (AID 720687)
# Outline: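 Blue-channel autofluorescence (Ex/Em 405/460 nm, triamterene-equivalent) was measured after 1 hr compound exposure at 37 C, 5% CO2. Cells were HepG2, plated overnight at 37 C in MEM plus 10% FBS.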
# [15] = biological target: Glucocorticoid receptor (Homo sapiens) (UniProt P04150); experiment: qHTS assay to identify small molecule agonists of the glucocorticoid receptor (GR) signaling pathway (AID 720691; active = well fitted activation curve with a large enough effect in the signal ratio in the repeat runs, not every such curve was filed as active; the % refers to the signal ratio; note: potency is the fitted concentration of half-maximal effect)
# Outline: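 Reporter read-out: fluorescence intensity following 2 h room-temperature LiveBLAzer B/G FRET substrate loading. Prior step: GR-bla HeLa cells held 4 h, then treated 18 h at 37 C.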
# [16] = qHTS assay for small molecules that induce genotoxicity in human embryonic kidney cells expressing luciferase-tagged ATAD5 - cell viability (AID 651634; calls by dose curve; note: nearly all actives have a fitted effect of over 25% in size)
# Outline: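 Seeding of 2,000 HEK293T ATAD5-luciferase cells per well preceded pin-tool compound transfer. Plates sat 15.5 hr at 37C under 5% CO2, then fluorescence was read after 30 min with CellTiter-Fluor.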
# [17] = qHTS assay to test for compound auto fluorescence at 590 nm (red) in HEK293 cells (AID 720679)
# Outline: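 Intensity at 540nm excitation and 590nm emission is reported as Rose Bengal sodium-equivalent autofluorescence. Measurements followed overnight exposure (37C, 5% CO2) of HEK293 cells, 2,000 per well, to 23 nL compound.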
# [18] = qHTS assay to test for compound auto fluorescence at 535 nm (green) in HEK293 cell free culture (AID 720682)
# Outline: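 Cell-free medium (DMEM, 10% FBS) receives compound or DMSO by pintool. Plate read directly at Ex 485/Em 535 nm. Signal converted to fluorescein equivalency.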
# [19] = biological target: Glucocorticoid receptor (Homo sapiens) (UniProt P04150); experiment: qHTS assay to identify small molecule antagonists of the glucocorticoid receptor (GR) signaling pathway (AID 720692; active = well fitted inhibition curve with a large enough effect in the signal ratio in the repeat runs, not every such curve was filed as active; the % refers to the signal ratio; note: potency is the fitted concentration of half-maximal effect)
# Outline: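 Dexamethasone (5 nM final) stimulated a stably integrated GRE-beta-lactamase reporter in HeLa cells during 18 h co-incubation with compounds; signal was quantified as fluorescence intensity of B/G FRET substrate after 2 h.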
# Glucocorticoid receptor (Homo sapiens), sequence (P04150 whole entry, looked up): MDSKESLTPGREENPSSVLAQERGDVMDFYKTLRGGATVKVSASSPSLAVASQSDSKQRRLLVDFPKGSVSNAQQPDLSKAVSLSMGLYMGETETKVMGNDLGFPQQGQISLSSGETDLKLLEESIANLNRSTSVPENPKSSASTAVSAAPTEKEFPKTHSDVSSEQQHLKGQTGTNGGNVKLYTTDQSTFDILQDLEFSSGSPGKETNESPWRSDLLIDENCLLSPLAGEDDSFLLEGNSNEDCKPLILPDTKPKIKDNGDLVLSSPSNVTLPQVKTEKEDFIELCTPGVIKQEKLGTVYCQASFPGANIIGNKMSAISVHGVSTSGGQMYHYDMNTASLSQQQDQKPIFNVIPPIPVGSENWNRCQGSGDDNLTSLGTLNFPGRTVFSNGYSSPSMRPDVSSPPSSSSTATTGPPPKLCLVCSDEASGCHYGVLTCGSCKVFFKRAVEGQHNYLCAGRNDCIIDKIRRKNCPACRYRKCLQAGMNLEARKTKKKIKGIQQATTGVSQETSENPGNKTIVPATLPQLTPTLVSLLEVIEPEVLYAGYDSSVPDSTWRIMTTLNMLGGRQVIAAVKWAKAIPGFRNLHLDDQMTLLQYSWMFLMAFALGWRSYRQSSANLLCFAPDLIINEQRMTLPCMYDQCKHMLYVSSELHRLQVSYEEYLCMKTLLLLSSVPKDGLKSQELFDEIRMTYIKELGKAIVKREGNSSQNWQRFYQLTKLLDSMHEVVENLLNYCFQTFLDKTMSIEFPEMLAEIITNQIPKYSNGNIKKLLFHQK
SMILES,Potency [1],outcome [2],Potency [3],Potency [4],outcome [5],outcome [6],outcome [7],outcome [8],outcome [9],outcome [10],outcome [11],outcome [12],outcome [13],outcome [14],Potency [15],Potency [16],outcome [17],outcome [18],Potency [19]
FC1(F)C(F)(F)C(F)(F)C2(F)C(F)(F)C(F)(F)C(F)(F)C(F)(F)C2(F)C1(F)F (centres undefined),inactive,inactive,inactive,inactive,inactive,inactive,inactive,inactive,inactive,inactive,inactive,inactive,inactive,inactive,inactive,–,–,–,–
NC(CSCC(=O)O)C(=O)O (centres undefined),inactive,inactive,inactive,–,inactive,inactive,inactive,–,inactive,inactive,inactive,inactive,inactive,inactive,–,inactive,–,–,–
C[C@H](NC(CCc1ccccc1)C(=O)O)C(=O)N1CCC[C@H]1C(=O)O (some centres undefined),inactive,–,inactive,inactive,inactive,inactive,inactive,inactive,–,inactive,inactive,inactive,inactive,inactive,inactive,inactive,inactive,inactive,inactive
CC(=O)N(CC(O)CO)c1c(I)c(C(=O)NCCO)c(I)c(C(=O)NCC(O)CO)c1I (centres undefined),inactive,–,inactive,inactive,inactive,inactive,inactive,inactive,–,inactive,–,inactive,inactive,inactive,–,inactive,–,inactive,–
CO/N=C(/C(=O)N[C@@H]1C(=O)N2C(C(=O)OCOC(=O)C(C)(C)C)=C(C)CS[C@H]12)c1csc(N)n1,inactive,inactive,inactive,–,–,inactive,inactive,inactive,–,–,inactive,inactive,inactive,inactive,–,inactive,inactive,inactive,–
COC(=O)CC(C)=O,inactive,inactive,inactive,inactive,inactive,inactive,inactive,inactive,inactive,–,inactive,inactive,inactive,inactive,inactive,–,inactive,inactive,inactive
CCOC(=O)CC(C)=O,–,–,inactive,–,inactive,inactive,inactive,inactive,–,inactive,inactive,inactive,inactive,inactive,–,inactive,inactive,inactive,–
O=C(O)CN(CCOCCOCCN(CC(=O)O)CC(=O)O)CC(=O)O,inactive,inactive,inactive,–,inactive,inactive,inactive,inactive,inactive,inactive,inactive,inactive,–,inactive,inactive,inactive,inactive,inactive,inactive
CCCC(=O)O[C@]1(C(=O)CO)CC[C@H]2[C@@H]3CCC4=CC(=O)CC[C@]4(C)[C@H]3[C@@H](O)C[C@@]21C,–,–,inactive,–,–,inactive,inactive,inactive,–,inactive,–,inactive,inactive,inactive,0.213 µM (active),inactive,inactive,–,–
CN1C(=O)N(C)C(O)C1O (centres undefined),inactive,inactive,inactive,–,–,inactive,inactive,inactive,inactive,inactive,inactive,inactive,–,inactive,inactive,inactive,–,inactive,inactive
CCO/C([O-])=N/c1c[n+](N2CCOCC2)no1,inactive,inactive,inactive,–,–,inactive,inactive,inactive,–,inactive,inactive,inactive,inactive,–,inactive,inactive,inactive,–,inactive
NCCc1cnc[nH]1,–,inactive,inactive,–,inactive,inactive,inactive,–,inactive,–,inactive,inactive,inactive,inactive,–,inactive,inactive,inactive,–
CO[C@]12C[C@@H](COC(=O)c3cncc(Br)c3)CN(C)[C@@H]1Cc1cn(C)c3cccc2c13,inactive,–,inactive,inactive,inactive,inactive,inactive,inactive,inactive,inactive,inactive,inactive,–,inactive,inactive,–,–,inactive,inactive
Cc1[nH]c(=O)c(C#N)cc1-c1ccc2nccn2c1,inactive,inactive,inactive,–,inactive,inactive,inactive,inactive,inactive,inactive,inactive,inactive,inactive,inactive,inactive,inactive,inactive,–,inactive
CCCCOCCOCCOCc1cc2c(cc1CCC)OCO2,–,–,inactive and 17.4 µM (active),55.1 µM (active),inactive,inactive,inactive,inactive,inactive,inactive,inactive,inactive,inactive,inactive,–,inactive,inactive,inactive,–
CC(C)(C)c1ccc(O)c(O)c1,–,inactive,inactive,15.9 µM (active) and 13.7 µM (active),inactive,inactive,inactive,inactive,inactive,–,inactive,inactive,inactive,inactive,inactive,inactive,inactive,inactive,50.9 µM (active)
CN(C)CCCN1c2ccccc2CCc2ccc(Cl)cc21,–,inactive,inactive,–,inactive,inactive,inactive,inactive,inactive,–,inactive,inactive,–,inactive,inactive,inactive,–,–,–
CC(C)NC(=O)NC(C)C,inactive,inactive,inactive,–,inactive,inactive,inactive,inactive,inactive,inactive,inactive,inactive,inactive,inactive,inactive,inactive,inactive,–,–
Cc1nc2c([nH]1)c(=O)n(C)c(=O)n2Cc1ccco1,inactive,–,inactive,inactive,inactive,inactive,inactive,inactive,inactive,inactive,inactive,inactive,inactive,inactive,inactive,–,inactive,inactive,–
